# Counter-ions that a name gives are not always drawn.
# Key:
# [1] = test system: Staphylococcus aureus MW2 delta-mecA (mecA-); assay: normalized GFP fluorescence (growth of mecA- strain) (fraction of control range); higher = more growth of mecA- strain; details: compound concentration: 150 uM; cefoxitin: subinhibitory; fluorescent label: GFP
# Summary of the method: (§1)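 Pre-induced S. aureus MW2 cells carrying the gene (DsRed) and deletion cells lacking it (GFP) were combined 1:1 in LB containing a subinhibitory antibiotic dose set each day, then dispensed at 5 µL/well onto 150 μM compound (1.5% DMSO) in 1536-well plates as a single replicate. After 20 h at 37 °C and 90% humidity without shaking, DsRed (540/590) and GFP (485/520) were read. Each channel was scaled per plate between the medians of the single-strain controls, and plates with high untreated ratios and rows with DsRed/GFP >10 were excluded.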
# [2] = test system: Staphylococcus aureus MW2 (mecA+); assay: normalized DsRed fluorescence (growth of mecA+ strain) (fraction of control range); higher = more growth of mecA+ strain; details: compound concentration: 150 uM; cefoxitin: subinhibitory; fluorescent label: DsRed
# Summary of the method: as §1
SMILES,normalized GFP fluorescence [1],normalized DsRed fluorescence [2]
CC(C)(C)NC[C@H](O)COc1ccccc1C1CCCC1,0.435,0.586
CN1CCC[C@@H]1CCO[C@](C)(c1ccccc1)c1ccc(Cl)cc1 [Clemastine Fumarate],0.00687,0.338
COc1ccc2c(c1)C(=O)N(CCc1ccc(S(=O)(=O)NC(=O)NC3CCCCC3)cc1)C(=O)C2(C)C [Gliquidone],0.017,0.134
Cc1ccc(NC(=O)c2ccc(CN3CCN(C)CC3)cc2)cc1Nc1nccc(-c2cccnc2)n1 [Imatinib Mesylate],0.184,0.918
CO[C@@]1(NC(=O)CSCC#N)C(=O)N2C(C(=O)O)=C(CSc3nnnn3C)CS[C@@H]21,0.268,0.711
CN[C@@H]1[C@H](O[C@H]2[C@H](O[C@H]3[C@H](O)[C@@H](O)[C@H](NC(=N)N)[C@@H](O)[C@@H]3NC(=N)N)O[C@@H](C)[C@]2(O)CO)O[C@@H](CO)[C@H](O)[C@H]1O,0.292,0.832
C#C[C@]1(OC(C)=O)CC[C@H]2[C@@H]3CCC4=C[C@@H](OC(C)=O)CC[C@@H]4[C@H]3CC[C@@]21C,0.192,0.568
O=C(OOC(=O)c1ccccc1)c1ccccc1,0.437,0.519
COc1ccc2cc(CCC(C)=O)ccc2c1,0.292,0.79
CC(=O)c1ccc(S(=O)(=O)NC(=O)NC2CCCCC2)cc1,0.35,0.729
CC(C)NCC(O)c1ccc(O)c(O)c1 (stereo not given) [Isoprenaline hydrochloride],0.458,0.758
Cc1cnc(C(=O)NCCc2ccc(S(=O)(=O)NC(=O)NC3CCCCC3)cc2)cn1,0.553,0.734
COc1ccc2c(c1)c(CC(=O)O)c(C)n2C(=O)c1ccc(Cl)cc1,-0.013,0.261
CS(=O)(=O)CCNCc1ccc(-c2ccc3ncnc(Nc4ccc(OCc5cccc(F)c5)c(Cl)c4)c3c2)o1 [Lapatinib Ditosylate (Tykerb)],-0.0239,1.52
C#C[C@]1(O)CC[C@H]2[C@@H]3CCC4=Cc5oncc5C[C@]4(C)[C@H]3CC[C@@]21C,0.414,0.779
Cc1cc(C(C)(C)C)c(O)c(C)c1CC1=NCCN1 [Oxymetazoline hydrochloride],0.135,1.28
COc1cc2c(cc1OC)C(=O)C(CC1CCN(Cc3ccccc3)CC1)C2 (stereo not given),0.341,0.564
NCCc1ccc(O)c(O)c1,0.483,0.728
COc1cc(C(=O)NCc2ccc(OCCN(C)C)cc2)cc(OC)c1OC,0.326,0.862
CCCCCCCN(CC)CCCC(O)c1ccc(NS(C)(=O)=O)cc1 (stereo not given) [Ibutilide fumarate],0.723,0.737
N#Cc1ccc(C(c2ccc(C#N)cc2)n2cncn2)cc1,0.628,0.758
c1cc(CN2CCCNCCNCCCNCC2)ccc1CN1CCCNCCNCCCNCC1 [Plerixafor],0.396,0.938
CC1=NN(c2ccc(C)c(C)c2)C(=O)/C1=N\Nc1cccc(-c2cccc(C(=O)O)c2)c1O,-0.0259,0.021
CC(CCc1ccccc1)NCC(O)c1ccc(O)c(C(N)=O)c1 (stereo not given),0.745,0.7
CCC(NC(C)C)C(O)c1ccc(O)c(O)c1 (stereo not given),0.38,0.581
CN(Cc1cc(Br)cc(Br)c1N)C1CCCCC1,0.459,0.919
CCC1=C[C@@H]2CN(C1)Cc1c([nH]c3ccccc13)[C@@](C(=O)OC)(c1cc3c(cc1OC)N(C)[C@H]1[C@@](O)(C(=O)OC)[C@H](OC(C)=O)[C@]4(CC)C=CCN5CC[C@]31[C@@H]54)C2 [Vinorelbine (Navelbine)],0.108,0.921

SMILES,normalized GFP fluorescence [1],normalized DsRed fluorescence [2]
CSCC[C@H](NC(=O)[C@H](Cc1c[nH]c2ccccc12)NC(=O)CCNC(=O)OC(C)(C)C)C(=O)N[C@@H](CC(=O)O)C(=O)N[C@@H](Cc1ccccc1)C(N)=O,0.461,0.68
CC(C)(C)NCC(O)COc1cccc2c1CCC(=O)N2 (stereo not given),0.243,1.11
CN(C)CCC(c1ccc(Br)cc1)c1ccccn1 (stereo not given),0.11,1.02
CCCc1cc(=O)[nH]c(=S)[nH]1,0.668,0.582
CNC(=O)CN(CCN(CCN(CC(=O)O)CC(=O)NC)CC(=O)O)CC(=O)O.O.[Gd] [Gadodiamide (Omniscan)],0.443,0.566
CC1(C)[C@@H](OC(=O)CCC(=O)O)CC[C@]2(C)[C@H]3C(=O)C=C4[C@@H]5C[C@@](C)(C(=O)O)CC[C@]5(C)CC[C@@]4(C)[C@]3(C)CC[C@@H]12,0.146,0.249
Nc1ncnc2c1ncn2[C@@H]1O[C@H](CO)[C@@H](O)[C@@H]1O,0.428,0.346
CC(=O)OCC(=O)[C@@]1(O)CC[C@H]2[C@@H]3CCC4=CC(=O)CC[C@]4(C)[C@H]3C(=O)C[C@@]21C,0.843,0.634
CCCc1nc(C)c2c(O)nc(-c3cc(S(=O)(=O)N4CCN(CC)CC4)ccc3OCC)nn12,0.68,0.461
N[C@H](C(=O)O)[C@H](O)c1ccc(O)c(O)c1 [Droxidopa (L-DOPS)],-0.00088,1.79
CC1=C(/C=C/C(C)=C/C=C/C(C)=C/CO)C(C)(C)CCC1,0.232,0.677
C[N+]1(C)[C@@H]2CC[C@H]1C[C@@H](OC(=O)C(O)c1ccccc1)C2 (stereo not given in full),0.29,0.71
Cc1oncc1C(=O)Nc1ccc(C(F)(F)F)cc1,0.0504,1.25
CC(O)C(=O)O.N (stereo not given),0.217,0.837
CN(C/C=C/C#CC(C)(C)C)Cc1cccc2ccccc12 [Terbinafine hydrochloride (Lamisil)],0.111,0.483
Nc1ccc(S(=O)(=O)c2ccc(N)cc2)cc1,0.296,0.89
O=C1O[C@H]([C@@H](O)CO)C(O)=C1O,0.78,0.485
CCOC(=O)C(C)(C)Oc1ccc(Cl)cc1,0.258,0.633
CC1=C(/C=C/C(C)=C/C=C/C(C)=C/C(=O)O)C(C)(C)CCC1,-0.00103,0.642
O=C(O)C(=O)O.[NH-][C@@H]1CCCC[C@H]1[NH-].[Pt+2],0.253,1.17
O=c1n(CCCN2CCN(c3cccc(Cl)c3)CC2)nc2ccccn12,0.187,1.1
COc1ccccc1OCC(O)COC(N)=O (stereo not given),0.207,0.692
COc1cc(/C=C/C(=O)N2CCN(CC(=O)N3CCCC3)CC2)cc(OC)c1OC [Cinepazide maleate],0.547,0.533
NNc1nncc2ccccc12,0.383,0.694
COc1ccc(CNc2nc(N3CCC[C@H]3CO)ncc2C(=O)NCc2ncccn2)cc1Cl [Avanafil],0.53,0.718
Cc1ccccc1C(=O)Nc1ccc(C(=O)N2CCCC(O)c3cc(Cl)ccc32)c(C)c1 (stereo not given),0.188,0.541
Clc1ccc2nsnc2c1NC1=NCCN1 [Tizanidine HCl],0.539,0.515

SMILES,normalized GFP fluorescence [1],normalized DsRed fluorescence [2]
NS(=O)(=O)c1cc(C2(O)NC(=O)c3ccccc32)ccc1Cl (stereo not given),0.344,0.584
CCCCC(=O)O[C@H]1CC[C@H]2[C@@H]3CCc4cc(O)ccc4[C@H]3CC[C@]12C,0.109,0.605
CCCCN1CCCCC1C(=O)Nc1c(C)cccc1C (stereo not given),0.62,0.887
CCN(CC)C(=O)N1CCN(C)CC1,0.599,0.455
Nc1ccc(C(=O)NCC(=O)O)cc1,0.297,0.671
CN(C/C=C/c1ccccc1)Cc1cccc2ccccc12,0.0944,1.02
C=C1CC[C@H](O)C/C1=C/C=C1\CCC[C@]2(C)[C@@H]([C@H](C)CCCC(C)(C)O)CC[C@@H]12 [Calcifediol],-0.0113,0.65
CCCCOc1cc(C(=O)NCCN(CC)CC)c2ccccc2n1 [Dibucaine (Cinchocaine) HCl],0.265,0.835
C#Cc1cccc(Nc2ncnc3cc4c(cc23)OCCOCCOCCO4)c1 [Icotinib],0.488,0.429
CC(C)NCC(O)c1ccc(NS(C)(=O)=O)cc1 (stereo not given),0.417,0.703
Cc1[nH]c(=O)c(C#N)cc1-c1ccncc1,0.476,0.797
C[C@@H]1C[C@H]2[C@@H]3C[C@H](F)C4=CC(=O)C=C[C@]4(C)[C@@]3(F)[C@@H](O)C[C@]2(C)[C@@]1(O)C(=O)CO,0.766,0.847
NC12CC3CC(CC(C3)C1)C2,0.453,0.794
Nc1nc(F)nc2c1ncn2[C@@H]1O[C@H](COP(=O)(O)O)[C@@H](O)[C@@H]1O,0.362,0.656
CC1(C)O[C@@H]2[C@@H](CO[C@@]3(COS(N)(=O)=O)OC(C)(C)O[C@@H]23)O1,0.798,0.547
CC(C)[C@H]1CC[C@H](C(=O)N[C@H](Cc2ccccc2)C(=O)O)CC1,3.92e-05,0.513
O=C1CN(/N=C/c2ccc(-c3ccc([N+](=O)[O-])cc3)o2)C(=O)N1,0.519,0.706
CC(C(=O)O)c1ccc(C(=O)c2cccs2)cc1 (stereo not given),0.344,0.423
NC[C@H]1O[C@H](O[C@H]2[C@H](O[C@@H]3O[C@H](CO)[C@@H](O)[C@H]3O)[C@@H](O)[C@H](N)C[C@@H]2N)[C@H](N)[C@@H](O)[C@@H]1O,0.457,0.685
CC1=C(C(=O)O)N2C(=O)[C@@H](NC(=O)[C@H](N)c3ccc(O)cc3)[C@H]2SC1,0.0167,1.2
CCc1nn(CCCN2CCN(c3cccc(Cl)c3)CC2)c(=O)n1CCOc1ccccc1,0.108,0.736
COc1cc2c3cc1Oc1cc(ccc1O)C[C@@H]1c4c(cc(OC)c(O)c4Oc4ccc(cc4)C[C@@H]3N(C)CC2)CC[N+]1(C)C,0.357,0.607
NC(=O)c1cccnc1 [Nicotinamide (Niacinamide)],0.478,0.458
NNCCc1ccccc1,0.153,0.707
O=C1C(CC[S+]([O-])c2ccccc2)C(=O)N(c2ccccc2)N1c1ccccc1 (stereo not given),0.525,0.445
CO[C@H]1C(=O)[C@]2(C)[C@@H](OC)C[C@H]3OC[C@@]3(OC(C)=O)[C@H]2[C@H](OC(=O)c2ccccc2)[C@]2(O)C[C@H](OC(=O)[C@H](O)[C@@H](NC(=O)OC(C)(C)C)c3ccccc3)C(C)=C1C2(C)C [Cabazitaxel (Jevtana)],0.256,1.24

# From the supplement of paper PMC7695840
